Most compounds without a hit are left out; they make up all but 18% or so of the library.
TGFb SMAD3 inh: qHTS for Inhibitors of TGF-b. HepG2 CAGA-GFP TGF-b/SMAD3 reporter, GFP fluorescence, 18 h; TGF-beta stimulated, 500 pg/mL final. Potency, µM (titrated, usually from 46.1 µM), hits mostly inhibitors. hit rate 1.2% among 410,000. AID 588855, 2011; note: nearly all actives have a fitted effect of over 65% in size
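Per well, imaged GFP fluorescence of HEPG2 CAGA-GFP cells gives the signal; cells get compound, then TGF-beta (500 pg/mL final), 18 h at 37 degrees C; %Activity versus -TGF-beta and +DMSO controls.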
TDP1 cell noCPT: qHTS for Inhibitors of human tyrosyl-DNA phosphodiesterase 1 (TDP1): qHTS in cells in absence of CPT | DT40 Tdp1-/- hTDP1 cells, no CPT, ATP luminescence, 48 h | Potency, µM (doses to about 46.2 µM), hits mostly inhibitors | hit rate 15% among 420,000 | AID 686978, 2013; note: nearly all actives have a fitted effect of over 55% in size
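Luminescent ATP content (CellTiter-Glo) served as the growth readout. Knockout chicken DT40 cells expressing human TDP1 were exposed to compounds without camptothecin for a minimum 48 hr at 37 °C.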
IL-1B inflam inh: qHTS for Inhibitors of Inflammasome Signaling: IL-1-beta AlphaLISA Primary Screen. THP-1 LPS/ATP IL-1B secretion, AlphaLISA, 16 h; hits give low values. activity change, % at 57.5 µM. hit rate 4.7% among 360,000. AID 743279, 2014; in the data active = activity change below about -50%; inconclusive = mostly about -30% to -49%
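THP-1 cells pretreated 1 hr with compounds (up to 57.5 uM final), then stimulated with LPS (250 ng/mL final) plus ATP (1.25 mM final); secreted IL-1B measured by AlphaLISA after 16 hr, decreased signal indicating inhibition.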
TDP1 inh: qHTS Assay for Inhibitors of Tyrosyl-DNA Phosphodiesterase (TDP1); Tyrosyl-DNA phosphodiesterase 1 (Homo sapiens), Q9NUW8; recombinant TDP1, AlphaScreen DNA substrate cleavage; Potency, µM (top dose mostly 130 µM), actives largely listed as inhibitors; hit rate 0.28% among 350,000; note: nearly all actives have a fitted effect of over 40% in size
Target sequence (Q9NUW8 whole entry, looked up): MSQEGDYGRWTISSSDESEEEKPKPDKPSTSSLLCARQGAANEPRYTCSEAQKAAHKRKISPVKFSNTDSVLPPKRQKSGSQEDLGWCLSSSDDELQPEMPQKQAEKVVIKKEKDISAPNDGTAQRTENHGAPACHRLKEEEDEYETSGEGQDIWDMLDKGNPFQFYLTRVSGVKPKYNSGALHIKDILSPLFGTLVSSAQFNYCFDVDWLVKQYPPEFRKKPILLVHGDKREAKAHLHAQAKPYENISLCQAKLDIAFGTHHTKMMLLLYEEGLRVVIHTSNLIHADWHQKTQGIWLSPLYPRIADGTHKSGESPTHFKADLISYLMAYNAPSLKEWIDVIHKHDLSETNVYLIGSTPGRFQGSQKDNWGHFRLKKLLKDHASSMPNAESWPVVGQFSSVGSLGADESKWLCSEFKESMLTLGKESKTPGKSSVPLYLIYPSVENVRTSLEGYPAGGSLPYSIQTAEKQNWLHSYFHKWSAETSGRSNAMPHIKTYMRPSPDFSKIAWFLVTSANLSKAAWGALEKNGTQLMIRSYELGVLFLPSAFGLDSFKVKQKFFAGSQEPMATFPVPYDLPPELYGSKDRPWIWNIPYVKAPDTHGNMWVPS
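Steps: enzyme plus compound, 15 min RT; add biotin/phosphotyrosine-FITC oligonucleotide (15 nM final), react 5 min; add donor/acceptor beads (10 ug/ml final), 10 min; read AlphaScreen. Tdp1 at 1 nM final.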
HepG2 tox: qHTS for Inhibitors of TGF-b: Cytotox Counterscreen. Potency, µM (series often up to 46.1 µM), hits mostly cytotoxic. hit rate 0.76% among 410,000. HepG2 CAGA-GFP viability, ATP luminescence, 18 h. AID 588856, 2011
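HepG2 CAGA-GFP cells (1000/well, DMEM with 1% FBS) received compound, then TGF-beta at 500 pg/mL final, and were incubated 18 hours at 37 degrees C. Viability was read by CellTiter-Glo luminescence. Media-only wells were set as complete cell-killing and DMSO as no toxicity.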
TDP1 cell CPT: qHTS for Inhibitors of human tyrosyl-DNA phosphodiesterase 1 (TDP1): qHTS in cells in presence of CPT | Potency, µM (top dose mostly 46.2 µM), most hits filed as inhibitors | hit rate 12% among 420,000 | chicken DT40 Tdp1-/-;hTDP1 cells + 20 nM CPT, ATP luminescence, 48 h; note: nearly all actives have a fitted effect of over 55% in size
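Chicken DT40 Tdp1-/- cells complemented with human TDP1, 400 cells/well, exposed to compounds plus 20 nM camptothecin for at least 48 h at 37 C; viability read as ATP content by CellTiter-Glo luminescence.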
A number is an active result; n = inactive; u = inconclusive; x = no result given; ! = a repeat was not active. Unless noted, calls come from the whole dose curve; as a rule, active = well fitted curve in the direction sought with a large enough effect; inconclusive = small, poorly fitted or top-dose-only effect, or another doubt; inactive = no such curve, though single readings can be large; an effect the other way counts as inactive or inconclusive.

SMILES | TGFb SMAD3 inh | TDP1 cell noCPT | IL-1B inflam inh | TDP1 inh | HepG2 tox | TDP1 cell CPT
Cc1ccccc1NC(=S)NC(NC(=O)c1ccco1)C(Cl)(Cl)Cl (centres undefined) | n | n | u | n | n | n
C/C=C(\C)C(=O)NNC(=O)c1sc(-c2ccccc2)nc1C | n | n | n | n | n | n
COc1cccc(CNC(=O)CCc2nnc3n(CC(C)C)c(=O)c4ccccc4n23)c1 | n | n | x | n | n | n
O=C(CNc1cc([N+](=O)[O-])ccc1NCCO)Nc1cccc(S(=O)(=O)N2CCCCC2)c1 | u | u | n | n | n | u
CC(=O)N1c2ccc(S(=O)(=O)NCC3CCC(C(=O)N4CCCC(C)C4)CC3)cc2CC1C (centres undefined) | n | u | n | n | n | 16µM
Cc1cc2nc(-c3cccc(Br)c3)c(CC(C)(C)C)n2c(C)c1Br | u | n | n | x | n | u
COc1ccc(-c2coc3cc4oc(=O)cc(-c5ccccc5)c4cc23)cc1F | u | 4.6µM | n | n | n | 3.7µM
CC(C(=O)N1CCc2ccccc21)N1CCN(S(=O)(=O)c2cccc(C(F)(F)F)c2)CC1 (centres undefined) | u | 13µM | n | n | n | u
CC(C)(C)c1ccc(C(=O)NC(=S)Nc2ccc(N3CCOCC3)cc2)cc1 | n | n | n | n | n | n
CCCCN(C)C(=O)C1CCC(CNS(=O)(=O)c2ccc3c(c2)CC(C)N3C(C)=O)CC1 (centres undefined) | n | 16µM | n | n | n | 13µM
O=C(CCC(=O)Nc1ccc(Br)cc1)N/N=C/c1ccccc1F | n | n | n | x | 1.8µM | n
O=C(/C=C/c1ccc(S(=O)(=O)N2CCOCC2)cc1)Nc1cc(F)ccc1F | n | 20.6µM | -54.5 | n | n | u
Cc1ccc(S(=O)(=O)N2CCOCC2)cc1NC(=O)CN1C(=O)NC(C)(c2ccc(Cl)cc2Cl)C1=O (centres undefined) | n | u | n | n | n | n
CSc1ncc(C(=O)Nc2cccc(C)c2C)c(-c2ccccc2)n1 | n | n | x | n | n | n
CCc1cccc2c1NC(=O)C21N2CCCC2C(C(=O)c2ccc3ccccc3c2)C12C(=O)Nc1ccccc12 (centres undefined) | u | 13µM | -105 | n | n | 18µM
Cn1c(=O)c2c(nc(SCC(=O)Nc3ccccc3)n2Cc2ccccc2F)n(C)c1=O | n | u | x | n | n | u
Cc1ccc(C)c2[nH]c(=O)c(CCNC(=O)C(C)(C)C)cc12 | n | n | n | n | n | n
CCN1C(=O)/C(=C/c2nc3ccccc3c(=O)n2-c2ccccc2)c2ccccc21 | n | 18µM | x | n | 16µM | 21µM
O=C(c1ccc2c(=O)n(Cc3ccco3)c(=S)[nH]c2c1)N1CCN(Cc2ccc3c(c2)OCO3)CC1 | x | 11µM | x | x | x | 14µM
CCOC(=O)c1nnn(-c2nonc2N)c1-c1ccc(F)cc1 | n | n | n | n | n | n
Cc1nc(C)c(C(=O)OCC(=O)NCCc2ccc(F)cc2)s1 | n | u | n | n | n | n
COC(=O)c1c(NC(=O)CS(=O)(=O)c2ccc(C)cc2)sc2c1CCCC2 | n | 16µM | x | n | n | u
C[C@H](NC(=O)[C@@H]1CCC(=O)N1Cc1ccco1)c1ccccc1 | n | n | n | x | n | n
C[C@@H]1CN(Cc2nnnn2CC(=O)NCCCn2cccn2)C[C@H](C)O1 | n | n | n | x | n | n
CC(=O)O[C@@]1(C(C)=O)CCC2C3C=C(Cl)C4=CC(=O)CC[C@]4(C)C3CC[C@]21C (some centres undefined) | x | u | x | n | x | u
SMILES | TGFb SMAD3 inh | TDP1 cell noCPT | IL-1B inflam inh | TDP1 inh | HepG2 tox | TDP1 cell CPT
CNc1c(NC(=O)C2CCC(C)CC2)c(=O)oc2ccccc12 (centres undefined) | n | n | n | 79.4µM | n | n
CCOC1=C2[C@@H](CN(S(=O)(=O)c3ccc(C)cc3)[C@H]2c2ccccc2F)[C@H]2C(=O)NC(=O)[C@H]2C1 | n | n | n | x | n | n
CCOC(=O)Cc1csc(NC(=O)NC2(C(F)(F)F)Oc3cc(Cl)c(Cl)cc3O2)n1 | u | u | n | n | n | 23µM
CCCCc1cc(=O)oc2cc(C)cc(OCC(=O)NC(Cc3ccc(Cl)cc3)C(=O)O)c12 (centres undefined) | n | n | n | x | n | n
O=C(NC(NC(=S)Nc1cc(Cl)ccc1Cl)C(Cl)(Cl)Cl)c1ccco1 (centres undefined) | 15.8µM | n | -80.3 | n | n | u
COc1ccc(CNC(=O)COc2ccc(Br)c(C)c2)cc1 | n | n | n | x | n | n
O=C(CSc1nnc(NC(=O)c2ccco2)s1)NCc1ccc2c(c1)OCO2 | n | 18µM | n | n | n | n
Brc1ccc([C@H]2C=C[C@H]3CCCN4CC[C@H]2[C@@H]3[C@]42CO2)cc1 | x | 12µM | u | x | x | 18µM
Cc1c(CCC(=O)N2CCC(C(=O)O)(c3ccccc3)CC2)c(=O)oc2cc3oc4c(c3cc12)CCCC4 | u | n | n | x | n | n
COc1ccc(/C=C/c2cc(C(F)(F)F)[nH]c(=O)n2)cc1OC | n | n | -96 | n | n | n
COc1ccc(Oc2ncc3nc(-c4cn(C)c5ccccc45)c(=O)n(CCC#N)c3n2)cc1 | x | n | x | x | x | n
COc1ccc(Cc2n[nH]c(=S)n2NC(=O)Nc2ccc(Cl)c(Cl)c2)cc1 | u | 7.3µM | n | x | n | 10µM
CCCC[C@H]1C2=C3[C@@H](CC(C(=O)OC)=C[C@@H](C(=O)OC)[C@H]3C(C)(C)C2=O)n2c(=O)n(C)c(=O)n21 | n | x | x | n | n | x
Cc1ccccc1S(=O)(=O)N1C[C@H]2CON(C)[C@H]2C[C@H]1c1cccc(-c2ccccc2)c1 | u | 23µM | n | x | n | u
Cc1ccc(-n2c(Cl)c(Cl)nc(Cl)c2=O)cc1 | 5µM | 0.92µM | -97 | n | 7.1µM | 0.29µM

Screening results (PubChem BioAssay)
